Test results reported in PubChem BioAssay (NCI).
The panel holds about 83,000 compounds, 20% with a hit somewhere; the sample as a whole holds those more often.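 In brief: 96-well plates, 48 h treatment, single concentration, percent growth endpoint.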 A number with no mark means an inactive call. The source made the active and inactive calls. Rule for the calls: active = growth percent below 10; inactive = the rest.

What was measured:
Assay in all cases: NCI-60 one-dose screen, 48 h (100 = growth as untreated, 0 = no growth, -100 = all killed)
Details in all cases: 10 µM unless noted
NCI-H23 lung = tested on: NCI-H23 lung
NCI-H226 lung = tested on: NCI-H226 lung
NCI-H322M lung = tested on: NCI-H322M lung
HOP-62 NSCLC = tested on: HOP-62 NSCLC
NCI-H460 lung = tested on: NCI-H460 lung
NCI-H522 lung = tested on: NCI-H522 lung
A549/ATCC NSCLC = tested on: A549/ATCC NSCLC
786-0 renal = tested on: 786-0 renal
COLO 205 colon = tested on: COLO 205 colon
DU-145 prostate = tested on: DU-145 prostate
K-562 leukemia = tested on: K-562 leukemia
MALME-3M melanoma = tested on: MALME-3M melanoma
MDA-MB-231 breast = tested on: MDA-MB-231 breast
RXF 393 renal = tested on: RXF 393 renal
SF-268 CNS = tested on: SF-268 CNS
SF-295 CNS = tested on: SF-295 CNS
SF-539 CNS = tested on: SF-539 CNS
UACC-257 melanoma = tested on: UACC-257 melanoma
M14 melanoma = tested on: M14 melanoma
HOP-92 NSCLC = tested on: HOP-92 NSCLC

Row | SMILES | growth (NCI-H23 lung) | growth (NCI-H226 lung) | growth (NCI-H322M lung) | growth (HOP-62 NSCLC) | growth (NCI-H460 lung) | growth (NCI-H522 lung) | growth (A549/ATCC NSCLC) | growth (786-0 renal) | growth (COLO 205 colon) | growth (DU-145 prostate) | growth (K-562 leukemia) | growth (MALME-3M melanoma) | growth (MDA-MB-231 breast) | growth (RXF 393 renal) | growth (SF-268 CNS) | growth (SF-295 CNS) | growth (SF-539 CNS) | growth (UACC-257 melanoma) | growth (M14 melanoma) | growth (HOP-92 NSCLC) [%]
1 | O=C(O)COc1ccc2c(=O)c3sc4c(=O)c5ccccc5c(=O)c4c3c(=O)c2c1 | -39.6% (active) | 28.6% | -96.5% (active) | -81.1% (active) | -63.2% (active) | 10.9% | -44.8% (active) | 70.9% | -46.2% (active) | -89.6% (active) | 24.9% | -75.4% (active) | 45.2% | 49.3% | 44.7% | -97% (active) | -45.7% (active) | -3.61% (active) | -95.6% (active) | 
2 | COc1ccccc1Nc1nnc(-c2ccc(Cl)cc2)o1 | 63.9% | 73.6% | 70.5% | 47.4% | 16.1% | 16.6% | 34.4% | 75.8% | 35.3% | 72.3% | 11.7% | 46.3% | 63.5% | 74.6% | 60.5% | 40.3% | 57.1% | 65.8% | 21.7% | 
3 | CCOCc1cc(C(C)(C)C)ccc1O | 103% | 97.4% | 106% | 95.2% | 103% | 77.9% | 90.4% | 97.6% | 114% | 110% | 101% | 104% | 105% | 109% | 105% | 105% | 103% | 89.3% | 104% | 
4 | COc1ccc2nc(-c3ccc(OC)c(OC)c3)cc(-c3nnc(SCC(=O)Nc4ccc(C(C)=O)cc4)o3)c2c1 | 104% | 96.9% | 103% | 107% | 105% | 88.3% | 94% | 101% | 116% | 108% | 99.2% | 109% | 99.5% | 102% | 104% | 100% | 96% | 101% | 105% | 
5 | Cc1cccc(C)c1NCc1nnc(-c2ccc(O)cc2)o1 | 91.1% | 95.5% | 98.9% | 111% | 96.9% | 97.1% | 104% | 102% | 97.3% | 110% | 126% | 101% | 103% | 108% | 101% | 96.5% | 97.8% | 111% | 98.5% | 
6 | CC(C)Cc1cc(CNC(=O)C2[C@H]3CN(C(=O)c4ccccc4)C[C@@H]23)nn1-c1ccccc1 (some centres undefined) | 96.3% | 94.1% | 95.3% | 83.4% | 102% | 49.4% | 72.2% | 99.4% | 93.1% | 100% | 80.9% | 86.6% | 103% | 99.8% | 94.4% | 101% | 96.8% | 73.4% | 95.5% | 
7 | C=CCn1c(SCC(=O)Nc2ccc(C(=O)/C=C/c3ccc(Cl)cc3)cc2)nnc1-c1cc(OC)c(OC)c(OC)c1 | 92.9% | 79.6% | 101% | 98.3% | 99.6% | 76.3% | 85.6% | 81% | 110% | 100% | 83.8% | 115% | 80.5% | 90.8% | 87.8% | 94.3% | 96.4% | 95.8% | 93.9% | 
8 | O=c1[nH]c(-c2cccc(F)c2)cc2cc(F)ccc12 | 45.9% | 96.3% | 59.1% | 31.9% | 13.9% | 11.3% | 25.6% | 44.2% | -2.11% (active) | 30.1% | 14.1% | 73% | 49.8% | 9.93% (active) | 68.4% | 8.3% (active) | -1.4% (active) | 55.3% | 20.3% | 
9 | COc1ccccc1N1CCN(CCCOc2ccc(C(=O)/C=C3/C(=O)Nc4ccccc43)cc2)CC1 | 45.3% | 53% | 88.7% | 38.2% | 66.4% | 65.9% | 76% | 45.7% | 65.5% | 81.8% | 17.6% | 66.5% | 57% | 72.4% | 86.9% | 71.1% | 81.5% | 90.2% | 66% | 
10 | Nc1c(C(=O)Nc2cccc3ccccc23)sc2nc3c(cc12)CCCCC3 | 44.8% | 72.7% | 51.3% | 38.9% |  | 0.413% (active) | 19.3% | 30.5% | 2.61% (active) | 18.4% | 8.68% (active) | 75.7% | 49.4% | 17.5% | 46.3% | 21.1% | -1.19% (active) | 63% | 1.3% (active) | 63.2
11 | CCN(CC)c1ccc2c(c1)Oc1nc(N)c(C#N)c(N)c1C2Sc1ccc(OC)cc1 (centres undefined) | -25.8% (active) | 5.34% (active) | 97.6% | 35.9% | -18.3% (active) | -61.9% (active) | 72.8% | 0.244% (active) | -60% (active) | -0.338% (active) | 13.5% | 1.4% (active) | -0.581% (active) | -0.0562% (active) | 16.5% | 29.1% | -34.6% (active) | 92.1% | -16.2% (active) | 
12 | COc1ccc2[nH]c(=O)c(/C=C/C(=O)c3ccccc3OC)cc2c1 | 21.3% | 38.9% | 18.3% | 8.67% (active) | 1.79% (active) | 3.93% (active) | 10.4% | 8.21% (active) | 20.4% | 10.8% | 4.24% (active) | 38.6% | 0.317% (active) | -7.9% (active) | 9.36% (active) | 8.29% (active) | -10% (active) | 37.6% | 13.8% | 
13 | O=C1CC23OC4ON=C(Br)C4C2C(O)c2ccccc2N13 (centres undefined) | 87.9% | 97.7% | 96.8% | 106% | 106% | 79.6% | 103% | 101% | 125% | 105% | 110% | 79.9% | 98.8% | 115% | 95.1% | 109% | 107% | 103% | 92.4% | 
14 | COC(=O)c1nc(-c2ccccc2)oc1S(=O)(=O)n1nc(-c2ccccc2)cc1N | 90.4% | 105% | 90.7% | 101% | 100% | 44.3% | 102% | 87.3% | -8.05% (active) | 96.2% | 4.99% (active) | 2.22% (active) | 103% | 103% | 87.5% | 97.5% | 80.7% | 52% | 76% | 
15 | O=C1C(Cl)=C(Nc2ccc3c(c2NC2=C(Cl)C(=O)c4ccccc4C2=O)C(=O)c2ccccc2C3=O)C(=O)c2ccccc21 | -3.56% (active) | 36.9% | 46.9% | 39.5% | 10.4% | 12.4% | -31.8% (active) | 48.5% | 21.1% | -83.9% (active) | 16.6% | -85.1% (active) | 14.6% | 48.5% | 39.5% | 23.8% | 15% | -20.4% (active) | -64.8% (active) | 
16 | CCOC(=O)/C=C1\SC(=Nc2ccc(C#N)cc2)N(CCN2C(=O)/C(=C/C(=O)OCC)SC2=Nc2ccc(C#N)cc2)C1=O | 52% | 92.9% | 86.6% | 51.3% | 31.6% | 36.4% | 77.5% | 48.5% | 18.6% | 41.7% | 7.43% (active) | 98.6% | 16.3% | 49.7% | 29.7% | 76.8% | 41.6% | 77.3% | 52.3% | 
